Molecules are shown by their SMILES. Screen size: about 360,000 compounds; about 1,300 (0.36%) were called active.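 The calls were made as follows: active = inhibition above the mean of all tested compounds plus 3 SD (cut at about 70% in these data); inactive = the rest.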 Shown is part of a subset that was picked to be rich in actives.

Sequence of Photoreceptor-specific nuclear receptor (Homo sapiens) (Q9Y5X4 whole entry, looked up, the tested form may be a part): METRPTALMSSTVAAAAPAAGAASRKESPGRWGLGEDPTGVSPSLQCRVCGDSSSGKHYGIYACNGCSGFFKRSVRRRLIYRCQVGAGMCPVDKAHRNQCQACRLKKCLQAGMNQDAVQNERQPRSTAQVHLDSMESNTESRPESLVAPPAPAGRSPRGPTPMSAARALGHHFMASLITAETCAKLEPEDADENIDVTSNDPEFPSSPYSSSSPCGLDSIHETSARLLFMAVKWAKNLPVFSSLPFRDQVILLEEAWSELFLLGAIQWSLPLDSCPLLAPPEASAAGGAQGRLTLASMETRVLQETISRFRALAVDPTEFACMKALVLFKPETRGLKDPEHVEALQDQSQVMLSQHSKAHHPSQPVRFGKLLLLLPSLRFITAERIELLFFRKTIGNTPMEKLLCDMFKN

The assay has as its target Photoreceptor-specific nuclear receptor (Homo sapiens) (UniProt Q9Y5X4). The assay can be described thus: NCOR release from NR2E3 in cells – cell-based, luminescence, CHO-S, Gal4-NCOR/VP16-NR2E3, primary screen (AID 602229).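 Also: 0% = DMSO with NR2E3 transfected cells and 100% = cells lacking NR2E3 construct; higher means lower luciferase signal from less NR2E3 corepressor binding.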 To be noted: CHO-S Gal4-NCOR/VP16-NR2E3 two-hybrid, luciferase; at 3.98 µM; hits give high values.
`CCN(CC)S(=O)(=O)c1ccc(N(C)Cc2ccc(C(F)(F)F)cc2)nc1`: the inhibition of corepressor binding is 91.6% (active).

As for `CCOC(=O)N1CCN(C(=O)c2ccc(S(=O)(=O)Nc3cccc(C(F)(F)F)c3)cc2)CC1`, the inhibition of corepressor binding is 78.3% (active).

Regarding `Cc1noc(C)c1S(=O)(=O)Nc1cc(C(F)(F)F)ccc1N1CCOCC1`, the inhibition of corepressor binding is 4.86% (inactive).

In the case of `O=C(Nc1ccccc1Cl)/C(Cl)=C(\Cl)S(=O)c1ccccc1` (stereo not drawn), the inhibition of corepressor binding was 90.4% (active).

Take `Cc1ccc(C)c(NC(=O)COC(=O)c2nn(C)c(=O)c3ccccc23)c1`: the inhibition of corepressor binding was 8.19% (inactive).

For `COC(=O)c1sccc1NS(=O)(=O)c1ccc(F)cc1F`, the inhibition of corepressor binding is -9.53% (inactive).

For `Cc1ccc(S(=O)(=O)Nc2ccc3ncccc3c2)cc1`, the inhibition of corepressor binding is 74.2% (active).

For `CC(C)(C)C(=O)COC(=O)c1cc(S(=O)(=O)N2CCCCC2)ccc1N1CCOCC1`, the inhibition of corepressor binding is -9.47% (inactive).

`Cc1cc(C)c(S(=O)(=O)NCC2CCC(C(=O)NCc3ccc4c(c3)OCO4)CC2)c(C)c1` (stereo not drawn): the inhibition of corepressor binding is -8.75% (inactive).

Take `COc1ccc(S(=O)(=O)N2CCc3ccccc32)cc1C(=O)Nc1cc(S(C)(=O)=O)ccc1Cl`: the inhibition of corepressor binding was -23.6% (inactive).

Consider `COc1cc(C(=O)NCc2nnc(SCC(=O)Nc3nc4ccc(C)cc4s3)o2)cc(OC)c1OC`, for which the inhibition of corepressor binding was -10.1% (inactive).

With `COc1cccc(CNc2nc(NCc3ccccc3OC)nc3ccsc23)c1`, the inhibition of corepressor binding is 54.7% (inactive).

As to `Cc1ccnc2nc(C(=O)Nc3nnc(-c4ccccc4)o3)nn12`, the inhibition of corepressor binding is 0.21% (inactive).

Take `O=C(NCc1ccccc1)c1cccc(NC(=O)C2CCCCC2)c1`: the inhibition of corepressor binding is -12.6% (inactive).

With `NC(=O)C1CCN(CC(O)CSc2ccc(F)cc2)CC1` (stereo not drawn), the inhibition of corepressor binding is -11.6% (inactive).

`Cc1nn(-c2ccccc2)c(=O)c2noc(C)c12`: the inhibition of corepressor binding is -0.89% (inactive).

Regarding `Cc1csc(OCC(=O)Nc2ccc(C)c(C)c2)n1`, the inhibition of corepressor binding was -16.6% (inactive).

As for `COCC(=O)N1CCc2ccc(NC(=O)c3ccccc3Cl)cc2C1`, the inhibition of corepressor binding is -6.67% (inactive).

On to `COc1ccc(S(=O)(=O)N2CCCC2)c(C)c1C`, for which the inhibition of corepressor binding is -29.4% (inactive).

Turning to `Cc1ccc(NS(=O)(=O)c2ccc3c(c2)n(C)c(=O)c(=O)n3C)c(C)c1`, the inhibition of corepressor binding is 10.7% (inactive).

`Cc1ccc(OCc2nnc(SC3CCc4ccccc4C3=O)n2C)cc1` (stereo not drawn): the inhibition of corepressor binding is -9.34% (inactive).

Turning to `Cc1ccc([N+](=O)[O-])cc1S(=O)(=O)N1CCCN(C)CC1`, the inhibition of corepressor binding was -11.3% (inactive).

As for `O=C(Nc1cccc(Cl)c1)Nc1ccccc1NS(=O)(=O)c1cccs1`, the inhibition of corepressor binding was -13.8% (inactive).

As for `CCCC(=O)N1CCC1(C)C(=O)Nc1ccc(-n2cncn2)cc1` (stereo not drawn), the inhibition of corepressor binding is 1.35% (inactive).

As for `NS(=O)(=O)c1cc(C(=O)NCCOc2ccccc2)c(Cl)cc1Cl`, the inhibition of corepressor binding is 16% (inactive).

In the case of `COc1cccc(CNc2nc(NCc3cccs3)nc3ccsc23)c1`, the inhibition of corepressor binding was 88.5% (active).

With `O=C(COc1ncnc2ccccc12)NC(=O)NCc1ccccc1`, the inhibition of corepressor binding is 9.2% (inactive).

With `CN(C)C(=S)N=c1ssc(=S)n1Cc1ccco1`, the inhibition of corepressor binding is 91.5% (active).

In the case of `CCCn1c(C)cc(C(=O)COC(=O)c2c(C)nn(-c3ccccc3)c2C)c1C`, the inhibition of corepressor binding is 17.1% (inactive).

As for `Cc1ccc(F)cc1NC(=O)Cc1nn(C)c(=O)c2ccccc12`, the inhibition of corepressor binding is 96.1% (active).

Take `CCN(C(=O)CSc1nnnn1-c1ccc(OC)cc1)C1CCS(=O)(=O)C1` (stereo not drawn): the inhibition of corepressor binding is -16.1% (inactive).

Take `Cc1ccc(S(=O)(=O)NCc2nc3ccccc3c(=O)n2N)cc1`: the inhibition of corepressor binding is 22.2% (inactive).

Regarding `CCC(=O)N1CCN=C1SCc1ccc(F)cc1`, the inhibition of corepressor binding was 3.93% (inactive).

Consider `Cc1ccc(NC(=O)CN(C)CC(=O)Nc2cccc(F)c2)cc1[N+](=O)[O-]`, for which the inhibition of corepressor binding was 84.2% (active).

As to `Cc1c(NC(=S)NCc2ccc(F)cc2)cccc1[N+](=O)[O-]`, the inhibition of corepressor binding is -17.5% (inactive).

As to `CCOC(=O)c1cccc(NS(=O)(=O)c2c(C(=O)N3CCCCCC3)c(C)n(C)c2C)c1`, the inhibition of corepressor binding is -3.88% (inactive).

With `Cc1ccc(NC(=O)C(C)OC(=O)Cc2c[nH]c3ccccc23)cc1S(=O)(=O)N1CCOCC1` (stereo not drawn), the inhibition of corepressor binding is 20.8% (inactive).

Consider `CCc1nc2ccc(C(=O)NC3CCN(Cc4ccccc4)CC3)cn2c1N(CC)CCOC`, for which the inhibition of corepressor binding was -6.67% (inactive).

Take `CCOC(=O)C1=C(CNC2CCCCC2)NC(=O)NC1c1cc(C)ccc1C` (stereo not drawn): the inhibition of corepressor binding is -26.1% (inactive).

In the case of `CCCCN1C(=O)CC(N2CCOCC2)C1=O` (stereo not drawn), the inhibition of corepressor binding is -4.28% (inactive).

Consider `Cn1nccc1C(=O)NC1CCCc2c1cnn2-c1ccc(F)cc1F` (stereo not drawn), for which the inhibition of corepressor binding is 107% (active).

`O[C@@H]1C[C@H](c2ccccc2)N(Cc2cccs2)C[C@H]1n1cc(C2CC2)nn1`: the inhibition of corepressor binding is 5.46% (inactive).

Turning to `COC(=O)c1ccccc1NC(=O)C1CCN(S(=O)(=O)c2cc(OC)ccc2OC)CC1`, the inhibition of corepressor binding is -0.68% (inactive).

With `O=C(OC12CC3CC(CC(C3)C1)C2)c1ccc(NCc2cc(O)ccc2O)cc1`, the inhibition of corepressor binding is 91.5% (active).

For `CCOC(=O)N1CCN(S(=O)(=O)c2cc(Br)cc3c2N(C(=O)C2CC2)CC3)CC1`, the inhibition of corepressor binding was -15.4% (inactive).

For `CCCCC[C@@H]1C=C(C(=O)O)[C@H](c2ccc(C#N)cc2)N1S(=O)(=O)c1ccc(C)cc1`, the inhibition of corepressor binding was -8.3% (inactive).

With `Cc1cc(C)n(CCC(=O)N2CCN(S(=O)(=O)c3ccc(C)c(C)c3)CC2)n1`, the inhibition of corepressor binding is 3.36% (inactive).

`CCNC(=O)c1c(O)c2cccc3c2n(c1=O)CC3`: the inhibition of corepressor binding was -12.8% (inactive).

`CCNC(=O)N1CCNC(=O)C1CC(=O)Nc1ccc(C(=O)OCC)cc1` (stereo not drawn): the inhibition of corepressor binding was -12.7% (inactive).

Consider `O=C(Nc1ccccc1C(=O)N1CCCCCC1)c1ccccc1Cl`, for which the inhibition of corepressor binding is -5.45% (inactive).

Regarding `Cn1c(=O)oc2cc(S(=O)(=O)N3CCC(C(=O)Nc4ccc(OC(F)(F)F)cc4)CC3)ccc21`, the inhibition of corepressor binding is -16.6% (inactive).

With `O=C(CN(CC1CCCO1)C(=O)CNS(=O)(=O)c1ccccc1)NCc1ccccc1` (stereo not drawn), the inhibition of corepressor binding was -7.79% (inactive).

On to `O=C1CC(=O)Nc2cc(S(=O)(=O)N3CCN(c4cccc(C(F)(F)F)c4)CC3)ccc2N1`, for which the inhibition of corepressor binding is -3.07% (inactive).

`COc1ccc(S(=O)(=O)Nc2cccnc2)c(Cl)c1Cl`: the inhibition of corepressor binding was -20.2% (inactive).

Take `CC1=C(C(=O)NC2CC(C)(C)Cc3c2cnn3-c2ccc(C)cc2)OCCO1` (stereo not drawn): the inhibition of corepressor binding is -12.3% (inactive).

As for `COC(=O)C1C(=O)c2c([nH]c(C(=O)OCCSC)c2C)CC1C` (stereo not drawn), the inhibition of corepressor binding is -86.8% (inactive).

On to `CCOC(=O)N1CCN(C(=O)C2CCN(Cc3ccc(OC)cc3OC)CC2)CC1`, for which the inhibition of corepressor binding was 9.52% (inactive).

Consider `O=C(CN1CCN(C(=O)c2ccco2)CC1)Nc1ccc(Cl)c(C(F)(F)F)c1`, for which the inhibition of corepressor binding is -9.37% (inactive).

Turning to `Cc1nc(-c2ccc(F)cc2)c(CC(=O)Nc2cc(S(=O)(=O)N3CCCCC3)ccc2C)s1`, the inhibition of corepressor binding is 82.8% (active).

Turning to `OC(c1ccc(F)cc1)c1ncc(-c2cccc(C(F)(F)F)c2)[nH]1` (stereo not drawn), the inhibition of corepressor binding is 30.1% (inactive).

For the molecule `COc1ccc(C(C(=O)NCC2CCCO2)N(C(=O)Cn2nnc3ccccc32)c2ccc(NC(C)=O)cc2)cc1OC` (stereo not drawn), the inhibition of corepressor binding is -35.2% (inactive).

Take `COc1cnc(-c2ccccn2)nc1Oc1ccc(C(C)(C)C)cc1`: the inhibition of corepressor binding is 103% (active).

Take `O=C(Nc1nnc(-c2ccccc2)o1)c1cc(-c2cccs2)nc2ccccc12`: the inhibition of corepressor binding was 88.7% (active).

In the case of `Cc1cc2oc(=O)cc(CN(C)Cc3ccc(OC(F)F)cc3)c2cc1Cl`, the inhibition of corepressor binding was -26% (inactive).

For the molecule `CSCCC(c1nnnn1Cc1ccccc1)N1CCN(C/C=C/c2ccccc2)CC1` (stereo not drawn), the inhibition of corepressor binding was 4.41% (inactive).

As to `COc1cc(OC)cc(C(=O)NC(=S)N2CCN(c3ccc(C(F)(F)F)cc3[N+](=O)[O-])CC2)c1`, the inhibition of corepressor binding was -27.8% (inactive).

Take `CCn1cc(C(=O)N[C@@H](C)C(=O)NCCO)c(=O)c2cc3c(cc21)OCO3`: the inhibition of corepressor binding was -12.3% (inactive).

For the molecule `CN(C)c1ccc(NC(=O)CSc2n[nH]c(-c3ccco3)n2)cc1`, the inhibition of corepressor binding is -21.3% (inactive).

In the case of `COc1cccc(C(=O)Nc2c3c(nn2-c2cccc(C)c2C)CS(=O)(=O)C3)c1OC`, the inhibition of corepressor binding is -6.84% (inactive).

For the molecule `Fc1cccc(CSc2nnc3ccc(-c4ccncc4)nn23)c1`, the inhibition of corepressor binding was 6.42% (inactive).

In the case of `COc1cccc(CNC(C)C(=O)Nc2ccc(S(=O)(=O)N3CCCC3)cc2)c1` (stereo not drawn), the inhibition of corepressor binding was 3.95% (inactive).

For `Cc1nc(CNS(=O)(=O)c2ccc(Oc3ccccc3)cc2)cs1`, the inhibition of corepressor binding is 92.4% (active).

Turning to `COc1cc(OC)cc(C2=Cc3ccccc3C(CC(=O)c3ccco3)N2c2ccc(-c3cnc(OC)nc3)cc2)c1` (stereo not drawn), the inhibition of corepressor binding was -30.9% (inactive).

Take `CCCOC(=O)c1[nH]c2c(c1C)C(=O)CC(c1cccs1)C2` (stereo not drawn): the inhibition of corepressor binding is 2.46% (inactive).

As for `COc1ccc(CNc2ncnc3ccccc23)cc1`, the inhibition of corepressor binding was 96.1% (active).

In the case of `Cc1ccc(O/C=C2\OC(=O)c3ccccc32)cc1`, the inhibition of corepressor binding was -37.1% (inactive).

Regarding `Cc1ccnc(NC(=O)Cn2ccc([N+](=O)[O-])n2)c1`, the inhibition of corepressor binding is -2.77% (inactive).

`Cc1nc(CNS(=O)(=O)c2cc([N+](=O)[O-])ccc2C)cs1`: the inhibition of corepressor binding was 6.54% (inactive).

Take `Cc1cc(C(=O)NC2CC(C)(C)Cc3c2cnn3-c2ccccc2)n[nH]1` (stereo not drawn): the inhibition of corepressor binding was -26.5% (inactive).

In the case of `CC1CN(Cc2ccco2)C(=S)N(c2ccccc2)C1=O` (stereo not drawn), the inhibition of corepressor binding was 10.4% (inactive).

Consider `CNC(=O)C1CCN(S(=O)(=O)c2c(C)noc2/C=C/c2cccc(C)c2)CC1`, for which the inhibition of corepressor binding was -10.5% (inactive).

Regarding `O=C(CC(O)(C(F)(F)F)C(F)(F)F)Nc1ccc(Cl)c(Cl)c1`, the inhibition of corepressor binding is 107% (active).

Turning to `CC(=O)N1CCN(C(=O)c2cccc(S(=O)(=O)Nc3ccc(C)cc3)c2)CC1`, the inhibition of corepressor binding was -16.4% (inactive).

As to `Cc1ccc(-c2cnc(C(O)c3cc(Cl)cc(Cl)c3)[nH]2)cc1` (stereo not drawn), the inhibition of corepressor binding was -10.6% (inactive).

`CCOC(=O)c1cnc2ccc(F)cc2c1Nc1ccc2c(c1)OCCO2`: the inhibition of corepressor binding is -13.2% (inactive).

On to `O=C(CC(NCCN1CCOCC1)C(=O)O)Nc1cccc(Cl)c1` (stereo not drawn), for which the inhibition of corepressor binding was 5.57% (inactive).

For the molecule `CC(C)OC(=O)c1ccc(NCc2cc(O)ccc2O)cc1Cl`, the inhibition of corepressor binding is -8.58% (inactive).

In the case of `COC(=O)[C@]12CCCCC=C1N(Cc1ccco1)C(=O)[C@H](CC(=O)NCCCCc1ccccc1)C2`, the inhibition of corepressor binding was -23.9% (inactive).

On to `Oc1c(Cl)cc(Cl)c(Cl)c1Cc1c(O)c(Cl)cc(Cl)c1Cl`, for which the inhibition of corepressor binding is 90.7% (active).

As for `CCC(=O)c1ccc(OCC(O)Cn2nc(C)c(C(C)=O)c2C)cc1` (stereo not drawn), the inhibition of corepressor binding is -7.85% (inactive).

Consider `COc1ccccc1Oc1ccc(S(=O)(=O)Nc2cccnc2)cc1`, for which the inhibition of corepressor binding is 96.3% (active).

For `CCC1CCCCN1C(=O)CSc1nc(C)cc(C)n1` (stereo not drawn), the inhibition of corepressor binding was 7.45% (inactive).

As for `CCCOC(=O)c1[nH]c2c(c1C)C(=O)CC(c1cc(OC)c(OC)c(OC)c1)C2` (stereo not drawn), the inhibition of corepressor binding is 70.4% (active).

These data come from PubChem BioAssay AID602229 (The Scripps Research Institute Molecular Screening Center, 2012).
